Assay results: PubChem BioAssay AID1159580 (chemical genetic matrix, 2015)
About 2,000 (36%) of roughly 5,500 compounds were called active. About 18% were inconclusive and are not listed. No stated cut-off is given here; in the data, active means normalized growth mostly below about 0.91 (no sharp cut-off); inconclusive means no clear call, values can overlap the other calls; inactive means mostly above about 0.92. Some of the results follow.

Test: chemical genetic growth profiling, strain panel (AID 1159580);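 further: tested at 20 µM; growth read once vehicle control cultures reached saturation at 30 °C; 1 = growth at the plate median or of vehicle wells; lower values mean less growth of the strain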
Settings: S. cerevisiae deletion strains, growth OD

Measured: normalized growth

CN(C)CCOc1ccc(/C(=C(/CCCl)c2ccccc2)c2ccccc2)cc1
active: locus YAL021C, strain ccr4, active compounds read low 0.0628 | locus YAL026C, strain drs2, active compounds read low 0.0599 | locus YAL030W, strain snc1, active compounds read low 0.0605 | locus YBL061C, strain skt5, active compounds read low 0.0647 | locus YBR009C, strain hhf1, active compounds read low 0.0629 | locus YBR023C, strain chs3, active compounds read low 0.0684 | locus YBR171W, strain sec66, active compounds read low 0.1 | locus YBR231C, strain swc5, active compounds read low 0.0672 | locus YBR279W, strain paf1, active compounds read low 0.0678 | locus YCL011C, strain gbp2, active compounds read low 0.0647 | locus YCL016C, strain dcc1, active compounds read low 0.0711 | locus YCL061C, strain MRC1, active compounds read low 0.107 | locus YCL069W, strain vba3, active compounds read low 0.071 | locus YCR088W, strain abp1, active compounds read low 0.0709 | locus YDL005C, strain med2, active compounds read low 0.0725 | locus YDL040C, strain nat1, active compounds read low 0.0985 | locus YDR001C, strain nth1, active compounds read low 0.0873 | locus YDR069C, strain doa4, active compounds read low 0.0653 | locus YDR137W, strain rgp1, active compounds read low 0.0958 | locus YDR159W, strain sac3, active compounds read low 0.0868 | locus YDR195W, strain ref2 0.126 | locus YDR297W, strain sur2, active compounds read low 0.0624 | locus YDR334W, strain swr1, active compounds read low 0.0691 | locus YDR335W, strain msn5, active compounds read low 0.0647 | locus YDR392W, strain spt3, active compounds read low 0.0935 | locus YEL003W, strain gim4, active compounds read low 0.0736 | locus YEL037C, strain rad23, active compounds read low 0.0691 | locus YEL061C, strain CIN8 (second series), active compounds read low 0.0848 | locus YER015W, strain faa2, active compounds read low 0.0621 | locus YER016W, strain bim1, active compounds read low 0.0811 | locus YER111C, strain swi4, active compounds read low 0.0861 | locus YER155C, strain BEM2 (second series), active compounds read low 0.107 | locus YFR010W, strain ubp6, active compounds read low 0.069 | locus YGL167C, strain pmr1, active compounds read low 0.0724 | locus YGL173C, strain kem1, active compounds read low 0.0697 | locus YGL227W, strain vid30, active compounds read low 0.0851 | locus YGL240W, strain doc1, active compounds read low 0.0984 | locus YGL253W, strain hxk2, active compounds read low 0.0578 | locus YHR013C, strain ard1, active compounds read low 0.111 | locus YHR027C, strain rpn1, active compounds read low 0.063 | locus YHR030C, strain SLT2, active compounds read low 0.711 | locus YHR079C, strain IRE1, active compounds read low 0.837 | locus YHR142W, strain chs7, active compounds read low 0.0764 | locus YJL092W, strain hpr5, active compounds read low 0.0832 | locus YJL095W, strain BCK1 (second series), active compounds read low 0.0582 | locus YJL095W, strain BCK1, active compounds read low 0.648 | locus YJL115W, strain asf1, active compounds read low 0.118 | locus YJL129C, strain trk1, active compounds read low 0.0917 | locus YJL154C, strain vps35, active compounds read low 0.0755 | locus YJL164C, strain tpk1, active compounds read low 0.0629 | locus YJL166W, strain qcr8, active compounds read low 0.0637 | locus YJL187C, strain SWE1, active compounds read low 0.0638 | locus YJR066W, strain TOR1, active compounds read low 0.819 | locus YKL160W, strain elf1, active compounds read low 0.079 | locus YKR026C, strain gcn3, active compounds read low 0.106 | locus YKR091W, strain srl3, active compounds read low 0.0783 | locus YLL001W, strain dnm1, active compounds read low 0.0676 | locus YLL026W, active compounds read low 0.0624 | locus YLL041C, strain sdh2, active compounds read low 0.0691 | locus YLR027C, strain aat2, active compounds read low 0.0598 | locus YLR113W, strain HOG1, active compounds read low 0.791 | locus YLR221C, strain rsa3, active compounds read low 0.0691 | locus YLR258W, strain gsy2, active compounds read low 0.0661 | locus YLR262C, strain YPT6 (second series), active compounds read low 0.0861 | locus YLR320W, strain mms22, active compounds read low 0.0789 | locus YLR342W, strain FKS1, active compounds read low 0.0712 | locus YLR357W, strain rsc2, active compounds read low 0.148 | locus YLR370C, strain arc18, active compounds read low 0.0617 | locus YLR384C, strain iki3, active compounds read low 0.078 | locus YML120C, strain ndi1, active compounds read low 0.0751 | locus YMR058W, strain fet3, active compounds read low 0.064 | locus YMR125W, strain sto1, active compounds read low 0.0872 | locus YMR129W, active compounds read low 0.0788 | locus YMR205C, strain PFK2, active compounds read low 0.0858 | locus YMR231W, strain pep5, active compounds read low 0.0638 | locus YNL071W, strain lat1, active compounds read low 0.0628 | locus YNL209W, strain ssb2, active compounds read low 0.0599 | locus YNL248C, strain rpa49, active compounds read low 0.166 | locus YNL322C, strain KRE1 (second series), active compounds read low 0.433 | locus YNR049C, strain mso1, active compounds read low 0.0725 | locus YOR001W, strain rrp6, active compounds read low 0.0831 | locus YOR070C, strain gyp1, active compounds read low 0.0593 | locus YOR080W, strain dia2, active compounds read low 0.0814 | locus YOR083W, strain WHI5, active compounds read low 0.0673 | locus YOR106W, strain vam3, active compounds read low 0.117 | locus YOR231W, strain MKK1, active compounds read low 0.791 | locus YOR265W, strain rbl2, active compounds read low 0.0684 | locus YOR270C, strain vph1, active compounds read low 0.0918 | locus YOR290C, strain snf2, active compounds read low 0.0929 | locus YPL051W, strain arl3, active compounds read low 0.0673 | locus YPL078C, strain atp4, active compounds read low 0.0865 | locus YPL106C, strain sse1, active compounds read low 0.1 | locus YPL240C, strain hsp82, active compounds read low 0.0664
inactive: locus YNL183C, strain NPR1, active compounds read low 0.85 | locus YPL256C, strain CLN2, active compounds read low 0.835
